Experimental data reported in paper PMC5540273 (PLoS ONE, 2017).

How the values were obtained:
Settings in all cases: concentration: 1 μM, replicates: in singlicate; n = 1
[1] = system: T1, ERK4
T1 construct: gene MAPK4

[2] = system: T2, ERK5
T2 construct: gene MAPK7

[3] = system: T3, ERK8
T3 construct: gene MAPK15

[4] = system: ERN1
[5] = system: T4, FAK
T4 construct: gene PTK2

[6] = system: FER
[7] = system: FES
[8] = system: FGFR1
[9] = system: FGFR2
[10] = system: FGFR3
[11] = system: FGFR4
[12] = system: FGR
[13] = system: FLT1
[14] = system: FLT3-autoinhibited
[15] = system: FLT3
[16] = system: FLT4
[17] = system: FRK
[18] = system: FYN
[19] = system: GAK
[20] = system: T5, GCN2(Kin.Dom.2,S808G)
T5 construct: gene EIF2AK4
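Also: KINOMEscan kinase panel screen.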

| Compound | %Inh [1] [%] | %Inh [2] [%] | %Inh [3] [%] | %Inh [4] [%] | %Inh [5] [%] | %Inh [6] [%] | %Inh [7] [%] | %Inh [8] [%] | %Inh [9] [%] | %Inh [10] [%] | %Inh [11] [%] | %Inh [12] [%] | %Inh [13] [%] | %Inh [14] [%] | %Inh [15] [%] | %Inh [16] [%] | %Inh [17] [%] | %Inh [18] [%] | %Inh [19] [%] | %Inh [20] [%] |
| --- | --- | --- | --- | --- | --- | --- | --- | --- | --- | --- | --- | --- | --- | --- | --- | --- | --- | --- | --- | --- |
| CCCc1ccc(S(=O)(=O)NC2CCN(c3ccnc(Nc4ccc(OC)cc4)n3)C2)cc1 (centres unmarked) [GSK1379737] | 17 | 0 | 0 | 0 | 0 | 12 | 0 | 0 | 0 | 0 | 8 | 12 | 3 | 0 | 26 | 9 | 0 | 7 | 0 | 33 |
| CCc1nc(-c2cccc(N(C)S(=O)(=O)c3ccccc3)c2)c(-c2ccnc(Nc3ccc(N4CCN(C(C)=O)CC4)nc3)n2)s1 [GSK1645895] | 18 | 19 | 0 | 28 | 0 | 0 | 0 | 0 | 0 | 3 | 0 | 73 | 24 | 18 | 0 | 14 | 0 | 40 | 85 | 4 |
| Cl.Cl.c1ccc(-c2cc3ccncc3cc2OC2CCNCC2)cc1 [GSK1122999] | 8 | 0 | 0 | 0 | 0 | 36 | 0 | 0 | 0 | 11 | 30 | 23 | 28 | 0 | 4 | 22 | 0 | 44 | 12 | 11 |
| Cc1cccc(-c2nc(Nc3ccc4[nH]nnc4c3)c3ccccc3n2)n1 [GW867587] | 0 | 0 | 0 | 0 | 0 | 0 | 0 | 0 | 0 | 0 | 0 | 0 | 0 | 0 | 0 | 0 | 0 | 0 | 0 | 0 |
| O=C(Nc1ccccc1)Nc1ccc(Oc2ccc3nccn3n2)cc1 | 0 | 1 | 14 | 100 | 0 | 0 | 0 | 0 | 8 | 15 | 63 | 19 | 51 | 0 | 25 | 6 | 0 | 0 | 0 | 16 |
| COc1ccc(-c2oc3ncnc(N)c3c2-c2ccc(OC)cc2)cc1 [SB-589132] | 27 | 0 | 0 | 18 | 0 | 5 | 0 | 0 | 3 | 0 | 3 | 43 | 21 | 18 | 13 | 12 | 17 | 46 | 48 | 41 |
| Cc1ccc(C)c(NC(=O)NCCNc2ccnc(Nc3ccc(F)cc3)n2)c1 [GSK1379878] | 17 | 98.4 | 0 | 0 | 0 | 17 | 0 | 0 | 14 | 0 | 0 | 4 | 24 | 0 | 0 | 0 | 0 | 0 | 0 | 0 |
| Nc1nc(-c2cccnc2)c(-c2ccnc3ccccc23)s1 [GW684083] | 12 | 0 | 0 | 0 | 0 | 24 | 0 | 4 | 20 | 21 | 0 | 24 | 29 | 0 | 16 | 0 | 5 | 12 | 77 | 24 |
| Nc1nc(-c2ccc3c(N)n[nH]c3c2)cc(N2CCC[C@@H](C(=O)Nc3ccccc3)C2)n1.O=C(O)C(F)(F)F.O=C(O)C(F)(F)F [GSK2288359] | 16 | 0 | 0 | 23 | 0 | 0 | 0 | 0 | 0 | 7 | 8 | 15 | 6 | 29 | 0 | 0 | 0 | 38 | 0 | 0 |
| CNc1nccc(-c2c(-c3ccc(F)cc3)ncn2CCCN2CCOCC2)n1 [SB-222516] | 2 | 0 | 14 | 0 | 6 | 12 | 7 | 26 | 0 | 0 | 0 | 10 | 1 | 14 | 15 | 5 | 0 | 0 | 0 | 0 |
| CCc1nc(-c2cccc(C)c2)c(-c2ccnc(NC(=O)c3ccccc3)c2)s1 | 2 | 9 | 0 | 23 | 0 | 0 | 32 | 11 | 0 | 0 | 0 | 35 | 0 | 1 | 0 | 8 | 0 | 0 | 33 | 0 |
| C[C@H]1CC[C@@H](C(=O)Nc2ccccc2)CN1c1cc(-c2ccc3c(N)n[nH]c3c2)nc(N)n1 [GSK2283293] | 29 | 0 | 0 | 0 | 0 | 3 | 9 | 0 | 5 | 0 | 0 | 27 | 13 | 0 | 0 | 4 | 5 | 0 | 0 | 0 |
| CC(=O)Nc1n[nH]c2ncc(-c3ccccc3)cc12 [SB-548492] | 0 | 0 | 60 | 0 | 0 | 4 | 25 | 4 | 0 | 10 | 0 | 16 | 25 | 47 | 74 | 0 | 0 | 0 | 31 | 27 |
| CN1CCC(n2cnc(-c3ccc(F)cc3)c2-c2ccnc(NC3CCNCC3)n2)CC1 [SB-229482] | 0 | 0 | 0 | 2 | 0 | 0 | 5 | 4 | 0 | 9 | 0 | 0 | 0 | 0 | 27 | 0 | 0 | 1 | 0 | 0 |
| CS(=O)(=O)CCNCc1ccc(-c2ccc3ncnc(Nc4ccc(OCc5ccccc5)c(Cl)c4)c3c2)o1.Cl [GW574783] | 0 | 0 | 15 | 0 | 11 | 14 | 0 | 0 | 0 | 12 | 0 | 9 | 26 | 0 | 11 | 0 | 0 | 14 | 0 | 16 |
| CC(C)N1CCC(n2cnc(-c3ccc(F)cc3)c2-c2ccnc(N)n2)CC1 [SB-223132] | 0 | 0 | 4 | 0 | 16 | 8 | 0 | 22 | 10 | 21 | 0 | 16 | 0 | 0 | 0 | 0 | 1 | 0 | 2 | 0 |
| c1ccc(-c2ccc3c(-c4ccnc(Nc5ccc6c(c5)OCCO6)n4)cnn3n2)cc1 [GW818941] | 0 | 0 | 92.7 | 0 | 6 | 23 | 0 | 18 | 0 | 15 | 10 | 23 | 31 | 18 | 36 | 36 | 9 | 32 | 28 | 11 |
| CCn1c(-c2ccncc2)nc2cnccc21 [SB-735216] | 3 | 8 | 0 | 5 | 9 | 0 | 3 | 0 | 0 | 17 | 11 | 3 | 4 | 20 | 15 | 5 | 0 | 19 | 13 | 12 |
| N#Cc1ccc(Oc2ccc(Nc3ncnc4cc[nH]c34)cc2Cl)cc1 | 17 | 20 | 12 | 8 | 8 | 0 | 17 | 9 | 1 | 8 | 27 | 22 | 8 | 15 | 10 | 0 | 23 | 20 | 17 | 10 |
